# Results as given in PubChem BioAssay AID488890 (Southern Research Specialized Biocontainment Screening …, 2010).
# Out of some 320,000 compounds screened, about 1,300 (0.41%) were called active. Not shown: some 3% with an inconclusive outcome. How the calls were made is not given here. A selection follows. Entries with a potency or affinity are not part of this list.
# Assay: growth inhibition of non-replicating M. tuberculosis (AID 488890);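 further: plate controls were DMSO cells for no effect and high antibiotic wells for full effect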
# Conditions: Mycobacterium tuberculosis non-replicating, at 25 µM, stronger effect = higher value
row,Structure (SMILES),inhibition
1,Cc1ccc(C)c(OCCCNCc2ccccc2)c1,32.5%
2,Brc1ccccc1OCCNCc1ccccc1,32.1%
3,CCc1sc(C(=O)Nc2ccc3c(c2)OCO3)cc1C,61.2%
4,O=C(Nc1ccc2c(c1)OCO2)c1cccs1,21.2%
5,O=C(N/N=C/c1c(Nc2cccc(C(F)(F)F)c2)nc2ccccn2c1=O)c1ccccc1[N+](=O)[O-],-6.01%
6,CN(C)c1ccccc1C(=O)c1ccccc1N(C)C,9.64%
7,O=[N+]([O-])c1ccccc1Oc1cnc2ccccc2n1,46.2%
8,Oc1ccccc1C1CC(c2cccs2)=NC(c2ccc(Cl)cc2)N1 (stereo unspecified),73.4%
9,Oc1ccc(Cl)cc1C1=NNC(c2cc(Br)cc3c2OCOC3)C1 (stereo unspecified),61.3%
10,COC(=O)C1=C(C(=O)OC)[C@@H]2N(Cc3ccccc3)c3ccccc3[C@@]23C[C@@H](C(=O)OC)N(C(=O)c2cccs2)C3=N1,21.8%
11,CC1CCc2c(C(=O)NCCCN3CCOCC3)csc2C1 (stereo unspecified),-0.86%
12,COc1cc(NS(=O)(=O)c2csc(C(N)=O)c2)cc(OC)c1,2.46%
13,COc1ccc(C)c2sc(N(CCN(C)C)C(=O)c3ccc4ccccc4c3)nc12,28.4%
14,Cc1ccc(CNC(=O)COc2ccc3c(c2)CCC3)cc1,55.2%
15,Cc1cccnc1NC(=O)COc1ccc2c(c1)CCC2,70.6%
16,Cc1cc(NC(=O)COC(=O)COc2ccc3c(c2)CCC3)no1,10.3%
17,CCOc1ccc(NC(=O)COc2ccc3c(c2)CCC3)cc1OC,66.5%
18,Cc1ccc(NC(=O)COc2ccc3oc4c(c3c2)CCCC4)nc1,57.5%
19,CC(=O)Nc1ccc(NC(=O)COc2ccc3c(c2)CCC3)cc1,79.7%
20,CC(C)C[C@@H](CSc1ccccc1)N1CCN(CCc2ccccc2)CCC1=O,31%
21,Fc1cccc(Cl)c1/C=C/c1cnc2ccccc2n1,13.9%
22,COc1ccc(-c2noc(CN(C)CCC3CCCCO3)n2)cc1 (stereo unspecified),17.2%
23,COc1ccc(N2C(=O)CSC2c2cccc(F)c2)cc1 (stereo unspecified),1.65%
24,COC(=O)C1=CN(c2ccc(OC)cc2)C=C(C(=O)OC)C1c1cccc(F)c1,26.1%

row,Structure (SMILES),inhibition
1,COc1ccccc1N(CC(=O)NCC1CCCO1)C(=O)CCC(=O)Nc1nccs1 (stereo unspecified),1.91%
2,Cc1nc2ccccc2c(=O)n1-c1cc(F)ccc1F,10.4%
3,Nc1ccccc1C(=O)c1ccccc1,-8.33%
4,Nc1ccccc1C#Cc1ccccc1,44.7%
5,COc1ccc(C(=O)Cn2c(NCCO)nc3ccccc32)cc1,-8.13%
6,CCCCNC(=O)CCn1nc(-c2ccc(C)cc2)c2ccccc2c1=O,1.93%
7,Cc1cc(C(=O)N/N=C/c2ccc3ccccc3c2)n[nH]1,-9.05%
8,Cc1cccc(Cn2ccc(NC(=O)c3cccnc3)n2)c1,31.2%
9,CCOC(=O)Cn1ccc(NC(=O)c2ccc3c(c2)OCO3)n1,-2.16%
10,CC1CCCC(C)N1C(=O)COC(=O)c1c[nH]c2ccccc12 (stereo unspecified),15.5%
11,COCCNC(=O)c1cc2cc(Br)cc(OC)c2oc1=O,56%
12,O=C(NCCO)c1cc2cc(Cl)cc(Cl)c2oc1=O,18%
13,COc1ccccc1/C=C/C(=O)OCCN1C(=O)c2ccccc2C1=O,2.64%
14,NC(=O)C1CCN(C(=O)NC2CC(=O)N(c3ccc4c(c3)OCCO4)C2)CC1 (stereo unspecified),-13.4%
15,CC(NC(=O)c1ccco1)C(=O)OCC(=O)c1ccc(Cl)s1 (stereo unspecified),13.9%
16,C/C(=N\NC(=O)c1ccc(C(=O)N/N=C(\C)c2ccco2)o1)c1ccco1,19.3%
17,CCC/C(=N/NC(=O)c1csc(C)c1C)c1ccc(Cl)s1,0.55%
18,C/C(=N\NC(=O)c1ccco1)c1ccc(C(=O)O)s1,-5.86%
19,O=C(COC(=O)c1ccc(Cl)nc1)NNC(=O)c1ccc(Br)cc1,6.9%
20,Cc1ccc(CS(=O)(=O)c2ccc(C(=O)N3CCN(c4ccccn4)CC3)cc2[N+](=O)[O-])cc1,-16.8%
21,CC(OC(=O)c1cccs1)C(=O)NC1CCCCC1C (stereo unspecified),-13.9%
22,Cc1ccc(C(=O)OC(C)C(=O)NC2CCCCC2C)s1 (stereo unspecified),-2.95%
23,COc1ccc(C(CNC(=O)C(Cc2ccccc2)NC(N)=O)N(C)C)cc1 (stereo unspecified),3.12%
24,CC(C)(C)C(=O)NC(=S)NNC(=O)c1ccncc1,71.7%

row,Structure (SMILES),inhibition
1,CCNC(=S)NNC(=O)c1ccncc1,65.4%
2,N/C(Cn1cncn1)=N\NC(=O)C(=O)Nc1ccccc1,18%
3,Nc1ccc(Oc2ccc(Br)cc2)cc1,60.5%
4,Nc1ccc(Br)cc1Br,-19.9%
5,Cc1cc2ncn(/N=C/c3cccnc3)c2cc1C,55%
6,Cc1ccc(/C=N/n2c(C)nc3ccccc3c2=O)s1,18.6%
7,O=[N+]([O-])c1ccc(O)c(/C=N/n2c(CO)nc3ccccc32)c1,-11.8%
8,Cc1cc2ncn(/N=C/c3ccc4c(c3)OCO4)c2cc1C,64.7%
9,Nc1nc2ccccc2n1/N=C/c1ccc([N+](=O)[O-])s1,74.1%
10,OCc1nc2ccccc2n1/N=C/c1cccs1,-12%
11,COc1ccc(C(=O)Nc2ccccc2)cc1S(=O)(=O)NCc1ccco1,-9.46%
12,Cc1ccc(S(=O)(=O)N2CCCC(C(=O)NNCC(=O)Nc3cc(F)ccc3F)C2)cc1 (stereo unspecified),11.7%
13,O=C(Nc1nnc(SCc2ccccc2F)s1)C1=COCCO1,45.5%
14,CNC(=O)COC(=O)c1ccc([N+](=O)[O-])cc1Cl,11.7%
15,CCc1cc2ccc(C)cc2nc1SCC(=O)c1ccc(NC(C)=O)cc1,12%
16,CC(C)Oc1ccc(NC(=O)CCC(=O)O)cc1,-9.1%
17,Cc1ccc(NCC(=O)c2ccc(C)cc2)cc1,72.5%
18,Cc1ccc(C(=O)CNc2ccc(Cl)cc2)cc1,74.1%
19,CC(C)Oc1ccc(NC(N)=O)cc1,-4.08%
20,Cc1ccc(-c2nnn(CC(=O)N(c3ccccc3)C(C(=O)NCC3CCCO3)c3cccs3)n2)o1 (stereo unspecified),-3.42%
21,O=C(O)C1C2C=CC(C2)C1C(=O)Nc1nccs1 (stereo unspecified),-3.04%
22,COc1ccc2c(=O)c(-c3ccccc3C)c(C)oc2c1,50.8%
23,Cc1ccc(N2C(=O)C3C4C=CC(CNC(=S)Nc5ccc(F)cc5)(O4)C3C2=O)cc1 (stereo unspecified),54.3%
24,COc1ccc(Cl)cc1S(=O)(=O)n1c([N+](=O)[O-])cnc1C,-6.01%

row,Structure (SMILES),inhibition
1,COc1ccc(OCC(=O)Nc2cccc(NC(=O)COc3ccc(OC)cc3)n2)cc1,-11.7%
2,O=C(COC(=O)CCOc1ccccc1)Nc1ccc(Cl)cn1,79.6%
3,Cc1ccc(OCC(=O)Nc2ccc([N+](=O)[O-])cn2)cc1C,-14.3%
4,O=C(COC(=O)COc1ccccc1)Nc1ccc(Cl)cn1,22.1%
5,Cc1ccc(OCC(=O)NC(=S)Nc2cccc(C)n2)cc1,7.91%
6,Cc1ccc(NC(=O)Cc2ccc(Cl)cc2)nc1,27.8%
7,O=C(Cc1ccc(Cl)cc1)Nc1ccc(Cl)cn1,78.1%
8,O=C(Cc1ccc([N+](=O)[O-])cc1)Nc1ccc(Br)cn1,-0.37%
9,COc1ccc(-c2nnc(NC(=O)c3cc(C)on3)s2)cc1,71.9%
10,O=C(OCc1cc(Cl)cc2c1OCOC2)c1cccnc1Cl,14.6%
11,CC(C)CCNc1nc(N)c([N+](=O)[O-])c(NCCO)n1,-5.48%
12,CCOc1cc(C2C(C(=O)c3ccco3)=C(O)C(=O)N2CCc2ccccc2)ccc1O (stereo unspecified),29.2%
13,COc1ccc(C2=NOC(Cn3nc(-c4ccccc4)cc3C(=O)NCc3cccc(Br)c3)C2)cc1 (stereo unspecified),-12.8%
14,Cn1c(N2CCCCC2)cc(=O)n(C)c1=O,-10.1%
15,CCOC(=O)C1CCCN(C2CC(=O)N(c3ccccc3)C2=O)C1 (stereo unspecified),30.8%
16,COC(=O)[C@@H]1C[C@@H]2CC[C@@H](O)C[C@@H]2N1Cc1ccccc1OS(=O)(=O)c1ccc(C)cc1,26.6%
17,Cc1cccc(-c2noc(CCCC(=O)NCC3CCCO3)n2)c1 (stereo unspecified),16.8%
18,O=C(c1cccc(S(=O)(=O)NCc2ccccc2)c1)N1CCN(c2ccccc2)CC1,17.1%
19,Cc1ccn2c(=O)nc(SCC(=O)Nc3ccc4c(c3)OCO4)nc2c1,25.1%
20,O=C(COc1ccc(Cl)cc1Cl)Nc1ccc(Cl)cn1,61%
21,O=C(COC(=O)c1ccc([N+](=O)[O-])cc1)Nc1ccc(Cl)cn1,34.3%
22,O=C(COc1ccccc1Cl)Nc1ccc(Cl)cn1,29.8%
23,Cc1ccc(C(=O)OCC(=O)Nc2ccc(Cl)cn2)s1,35.7%
24,c1ccc(-c2nnc(OCC3CCCO3)c3ccccc23)cc1 (stereo unspecified),4.74%

row,Structure (SMILES),inhibition
1,CCOc1ccc(C(=O)N/N=C/c2ccc(SC)cc2)cc1,7.39%
2,COc1ccc(Br)cc1S(=O)(=O)N1CCN=C1c1ccccc1,9.49%
3,CCOC(=O)c1c[nH]c2c(C)ccc(Cl)c2c1=O,5.99%
4,Cc1cccc(N=N/C(=C\O)C(=O)c2cccs2)c1,23.2%
5,O=C(/C(=C/O)N=Nc1ccccc1)c1cccs1,29.9%
6,CC1CCN(C(=O)CCCNC(=O)Cn2cnc3sc4c(c3c2=O)CCCC4)CC1,-3.59%
7,Cc1onc(-c2c(F)cccc2Cl)c1C(=O)NCCc1ccncc1,-2.23%
8,O=C(NCc1cccc2[nH]ccc12)C1CCC(=O)N(CCc2ccc(Cl)cc2)C1 (stereo unspecified),14.7%
9,CN1C[C@@H]2C[C@@H](C3=Cc4cc(Cl)ccc4OC3)N3CCC[C@@]23C1=O,8.63%
10,CN(CC(=O)Nc1ccccc1N1CCOCC1)CC(=O)Nc1ccc(F)c(F)c1F,7.73%
11,CCCC(=O)NC(Nc1ccc(S(=O)(=O)Nc2cc(C)on2)cc1)(C(F)(F)F)C(F)(F)F,69.8%
12,C/C(=N/NC(=O)c1ccccc1)C(=O)O,21.7%
13,CC(/C=C/c1ccccc1)=N/NC(=O)CNC(=O)c1ccc2c(c1)OCO2,-0.44%
14,CC(/C=C/c1ccc2c(c1)OCO2)=N\NC(=O)C(O)c1ccccc1 (stereo unspecified),-1.85%
15,CC(/C=C/c1ccccc1F)=N\NC(=O)C(C)C,13.2%
16,O=C(N/N=C/c1ccc2c(c1)OCO2)C1COc2ccccc2O1 (stereo unspecified),69.6%
17,CC(/C=C/C=C/c1ccccc1)=N/NC(=O)c1ccc2c(c1)OCCO2,11.1%
18,O=C(COc1cc(F)ccc1[N+](=O)[O-])Nc1cccc(S(=O)(=O)NC2=NCCC2)c1,-15.8%
19,C=CCSc1nccc(=O)[nH]1,17.7%
20,COc1ccc(CCNC(=O)NC(C(F)(F)F)C(F)(F)F)cc1OC,-0.6%
